This excerpt belongs to a sample that is enriched for hits.
miR-122 inh = miR-122 sensor activation. Huh7 psiCHECK-miR122 Renilla luciferase sensor, 48 h. actives 0.14% (n = 340,000). activation, % at 12.5 µM;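 active means mean activation of 30% or more, with every replicate also reaching 30%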;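 further: 0% = median of neutral control wells and 100% = median of positive control wells; higher luciferase signal means stronger suppression of miR-122 activity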
Starred values were filed as active, the others as inactive.

SMILES	miR-122 inh
CC(C)C#Cc1ccc2c(c1)O[C@H](CN(C)C(=O)c1ccccc1)[C@H](C)CN([C@H](C)CO)S2(=O)=O	12.3
C[C@@H]1CN([C@H](C)CO)C(=O)c2cc(-c3cccnc3)cnc2O[C@@H]1CN(C)S(C)(=O)=O	-3.9
CCCNC(=O)C[C@H]1CC[C@H]2[C@@H](COc3ccc(NC(=O)c4cc(F)cc(F)c4)cc3C(=O)N2C)O1	53.3*
CN1C(=O)c2cc(NC(=O)C3CC3)ccc2OC[C@@H]2O[C@H](CC(=O)NCCN3CCCC3)CC[C@H]21	45.0*
Cc1ccc(-c2cnc3c(c2)C(=O)N([C@@H](C)CO)C[C@H](C)[C@@H](CN(C)Cc2ccccc2F)O3)cc1	-3.2
CC(C)CC#Cc1cnc2c(c1)C(=O)N([C@H](C)CO)C[C@@H](C)[C@@H](CN(C)C(=O)Nc1ccccc1F)O2	-0.7
C[C@H](CO)N1C[C@H](C)[C@H](CN(C)C(=O)Nc2ccc3c(c2)OCO3)Oc2ncc(-c3ccc(F)cc3)cc2C1=O	-24.1
CCC(=O)N(C)C[C@H]1Oc2cc(C#C[C@H](C)O)ccc2S(=O)(=O)N([C@@H](C)CO)C[C@H]1C	6.8
COc1ccc(NC(=O)N(C)C[C@@H]2Oc3ncc(C4=CCCC4)cc3C(=O)N([C@H](C)CO)C[C@H]2C)cc1	-5.8
C[C@H](CO)N1C[C@H](C)[C@@H](CN(C)C(=O)C2CCOCC2)Oc2ncc(-c3ccncc3)cc2C1=O	3.3
Cc1cc(C)c(C)c(S(=O)(=O)NCc2ccncc2)c1C	-122.1
C[C@@H]1CN([C@H](C)CO)C(=O)c2cc(-c3ccc(F)cc3)cnc2O[C@H]1CN(C)CC1CCOCC1	-0.4
C[C@H](CO)N1C[C@H](C)[C@H](CN(C)C(=O)CC2CC2)Oc2cc(C#CCC3CCCC3)ccc2S1(=O)=O	-6.1
COc1ccc(S(=O)(=O)N(C)C[C@@H]2Oc3ncc(/C=C/c4ccccc4)cc3C(=O)N([C@@H](C)CO)C[C@@H]2C)cc1	42.2*
C[C@H](CO)N1C[C@H](C)[C@H](CN(C)Cc2ccc(F)cc2)Oc2ncc(-c3cncnc3)cc2C1=O	4.9
COC(=O)C[C@H]1CC[C@H]2[C@H](COc3ccc(NS(=O)(=O)c4ccc(F)cc4)cc3C(=O)N2C)O1	36.7*
CC(C)N1C(=O)CC(Nc2ccc(N3CCOCC3)cc2)C1=O (stereo unspecified)	-182.9
CCCC#Cc1ccc2c(c1)O[C@@H](CN(C)C(=O)c1cccnc1)[C@@H](C)CN([C@@H](C)CO)S2(=O)=O	-12.0
COCC(=O)N(C)C[C@@H]1Oc2cc(-c3cccc(F)c3)ccc2S(=O)(=O)N([C@H](C)CO)C[C@H]1C	-2.7
CC(=O)Nc1ccc(C(=O)Nc2ccc(S(=O)(=O)NCC3CCCO3)cc2)cc1 (stereo unspecified)	-97.4
CC(=O)N1[C@@H](CO)[C@H](c2ccccc2)[C@@H]1CNC(=O)CN1CCOCC1	-108.3
Cc1ccc(-c2ccc3c(c2)O[C@H](CN(C)Cc2cccc(C(=O)O)c2)[C@@H](C)CN([C@@H](C)CO)S3(=O)=O)cc1	3.8
CCCCc1cc(=O)oc2cc(C)cc(OC(C)C(=O)O)c12 (stereo unspecified)	31.7*
C[C@H](CO)N1C[C@H](C)[C@H](CN(C)C(=O)Nc2ccccc2)Oc2cc(-c3cccc(C(=O)N(C)C)c3)ccc2S1(=O)=O	3.8
CCCN(C)C[C@H]1Oc2ncc(C#CC3CCCCC3)cc2C(=O)N([C@H](C)CO)C[C@H]1C	2.8
SMILES	miR-122 inh
COc1cccc(C#Cc2ccc3c(c2)O[C@@H](CN(C)S(=O)(=O)c2ccccc2F)[C@@H](C)CN([C@@H](C)CO)S3(=O)=O)c1	1.4
CO[C@@H]1CN(C)C(=O)c2ccc(NS(=O)(=O)c3ccc(C)cc3)cc2OC[C@H](C)N(C)C[C@@H]1C	0.6
C/C=C/c1cnc2c(c1)C(=O)N([C@@H](C)CO)C[C@H](C)[C@@H](CN(C)C(=O)Nc1ccccc1F)O2	-2.8
C[C@@H]1CN([C@H](C)CO)C(=O)c2cc(-c3cccc(F)c3)cnc2O[C@@H]1CN(C)C(=O)c1cccc(F)c1	-1.4
COCC(=O)Nc1ccc2c(c1)C(=O)N(C)C[C@@H](OC)[C@H](C)CN(C(=O)COC)[C@H](C)CO2	-1.9
CC1CCCC(NC(=O)COC(=O)c2ccccc2NC(=O)c2ccco2)C1C (stereo unspecified)	-170.9
CO[C@@H]1CN(C)C(=O)c2cc(NC(=O)C3CCOCC3)ccc2OC[C@@H](C)N(C)C[C@@H]1C	-1.8
CCC(=O)N1C[C@@H](C)[C@@H](OC)CN(C)C(=O)c2ccc(NS(C)(=O)=O)cc2OC[C@H]1C	-2.4
C[C@H](CO)N1C[C@H](C)[C@H](CN(C)Cc2ccc(C(=O)Nc3ccccc3N)cc2)Oc2ccc(NC(=O)Nc3cccc4ccccc34)cc2CC1=O	-96.2
CO[C@@H]1CN(C)C(=O)c2ccc(NC(=O)c3ccccc3)cc2OC[C@H](C)N(C)C[C@@H]1C	-2.7
COCC(=O)N(C)C[C@H]1Oc2cc(-c3cccc(F)c3)ccc2S(=O)(=O)N([C@@H](C)CO)C[C@H]1C	13.1
CCCC#Cc1ccc2c(c1)O[C@H](CN(C)C(=O)c1ccccn1)[C@@H](C)CN([C@H](C)CO)S2(=O)=O	-128.0
C[C@H](CO)N1C[C@H](C)[C@H](CN(C)C(=O)Nc2ccc3c(c2)OCO3)Oc2cc(C#Cc3ccccc3)ccc2S1(=O)=O	2.4
CCC(=O)N(C)C[C@@H]1Oc2cc(C#Cc3cccnc3)ccc2S(=O)(=O)N([C@@H](C)CO)C[C@H]1C	-8.0
CC(=O)N(C)C[C@@H]1Oc2cc(C#C[C@@H](C)O)ccc2S(=O)(=O)N([C@@H](C)CO)C[C@@H]1C	-1.6
Cc1noc(C)c1NC(=O)N(C)C[C@@H]1Oc2cc(C#CCC(C)C)ccc2S(=O)(=O)N([C@@H](C)CO)C[C@@H]1C	4.1
C[C@@H]1CN([C@H](C)CO)C(=O)c2cc(-c3cccc(C(=O)N(C)C)c3)cnc2O[C@@H]1CN(C)CC1CC1	0.9
C[C@@H]1CN([C@@H](C)CO)S(=O)(=O)c2ccc(-c3ccc(C(=O)N(C)C)cc3)cc2O[C@H]1CN(C)C(=O)C1CCOCC1	-11.5
C[C@@H]1CN([C@H](C)CO)C(=O)Cc2cc(NC(=O)Nc3cccc4ccccc34)ccc2O[C@@H]1CN(C)C(=O)Nc1cccc2ccccc12	-99.2
C[C@@H]1CN([C@H](C)CO)C(=O)c2cc(C#Cc3ccccc3F)cnc2O[C@@H]1CN(C)S(=O)(=O)c1ccccc1	3.3
CN1C(=O)c2cc(NC(=O)Cc3ccccc3)ccc2OC[C@@H]2O[C@H](CC(=O)NCC3CC3)CC[C@@H]21	-233.3
CN1C(=O)c2cc(NC(=O)c3ccc(C(F)(F)F)cc3)ccc2OC[C@@H]2O[C@H](CC(=O)NCc3ccc4c(c3)OCO4)CC[C@@H]21	33.3*

Source: PubChem BioAssay
